# Reference: PubChem BioAssay
# “And” between values parts separate entries of the source, which are not always exact repeats. Equal entries are not always repeated. Inconclusive results are not listed. For some of these results: Entries with a potency or affinity are not part of this list. The source made the active and inactive calls.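 How the source made its calls, unless noted: active means at least 20% inhibition of 6-phosphogluconate dehydrogenase activity; inactive means the rest.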
# Key:
# [1] = polyglutamine-triggered caspase-3 activation inhibitors, cell-based (AID 1583); details: polyglutamine-induced caspase-3 activation, cell assay; stronger effect = higher value;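 tested at 10 µM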
# [2] = suppressors of polyQ aggregation in yeast, 75Q-TubU reporter (AID 1593); details: Yeast 75Q polyglutamine aggregation reporter
# [3] = rescue of polyQ-huntingtin neuronal dysfunction in worms, whole organism, C. elegans mechanosensory neurons, N-terminal huntingtin (AID 1599); details: touch response, stronger effect = higher value
# [4] = inhibitors of mitochondrial cytochrome c release, biochemical, purified mitochondria (AID 1603); details: stronger effect = lower value;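 further: mouse liver mitochondria challenged with calcium chloride; signal normalized to the plate average as 100%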
# [5] = inhibitors of polyQ protein aggregation (AID 1604); details: polyglutamine-induced protein aggregation inhibition assay; stronger effect = higher value; tested at 2.5 µM
# [6] = enhancers of glutamate uptake in motor neurons, MN-1 cell line (AID 1612); details: MN-1 motor neuron cells, stronger effect = higher value;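 further: tested at 1 µM final; 0% = mean of DMSO vehicle wells on each plate; positive means more glutamate uptake than control and negative means less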
# [7] = suppressors of polyglutamine aggregation in yeast, 75Q-TubH (AID 1616); details: S. cerevisiae 75Q-TubH polyglutamine aggregation suppression; stronger effect = higher value
# [8] = liver-stage malaria parasite growth inhibition, primary screen, cell-based, HepG2, luciferase luminescence, HepG2 viability (AID 624349; in the data active means parasite load remaining mostly below about 12%, no sharp cut-off; inactive means mostly above about 10%;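 further: 100% = mean of DMSO negative control wells on the same plate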); details: P. berghei liver stage in HepG2, luciferase luminescence, concentration not given here; parasite load remaining: stronger effect = lower value; viability: measured here: HepG2 viability without parasites
# [9] = molecular target: 6-phosphogluconate dehydrogenase, decarboxylating (Homo sapiens) (UniProt P52209); assay: 6PGD enzyme inhibitors, primary screen, biochemical, human, recombinant enzyme, NADPH absorbance (AID 1159550); details: recombinant 6PGD, NADPH absorbance 341 nm; at 10 µM; stronger effect = higher value
# Sequence of 6-phosphogluconate dehydrogenase, decarboxylating (Homo sapiens) (P52209 whole entry, looked up): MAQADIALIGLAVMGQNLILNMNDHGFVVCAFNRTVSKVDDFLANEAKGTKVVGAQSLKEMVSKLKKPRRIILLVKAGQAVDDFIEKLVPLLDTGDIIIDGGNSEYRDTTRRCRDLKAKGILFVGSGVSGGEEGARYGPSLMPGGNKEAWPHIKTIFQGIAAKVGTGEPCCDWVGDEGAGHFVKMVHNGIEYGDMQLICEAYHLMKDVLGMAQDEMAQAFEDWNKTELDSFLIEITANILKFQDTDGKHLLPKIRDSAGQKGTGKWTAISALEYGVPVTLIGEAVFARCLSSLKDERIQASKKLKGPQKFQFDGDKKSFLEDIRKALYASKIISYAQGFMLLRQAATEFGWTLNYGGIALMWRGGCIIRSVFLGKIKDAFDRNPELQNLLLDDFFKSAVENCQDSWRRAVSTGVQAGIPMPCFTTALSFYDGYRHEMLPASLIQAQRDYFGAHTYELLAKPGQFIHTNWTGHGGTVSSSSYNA
# [10] = differential killing of epithelial or mesenchymal cells, primary screen, imaging, PC-3E GFP, TEM4-18 mCherry, co-culture (AID 1345086;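 active means compounds killing one labelled cell type while sparing the other, by normalised counts and ratio limits, not self-fluorescent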;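 on all read-outs here: cells exposed to compound for 72 h before imaging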;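 on red/green cell ratio (normalised): normalised mesenchymal count divided by normalised epithelial count so high means epithelial killing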); details: imaging cell counts, at 1 µM; for red/green cell ratio (normalised): actives lie on both sides, counts scaled to control wells, 1 = unselective
# [11] = molecular target: Mitogen-activated protein kinase 7 (Homo sapiens) (UniProt Q13164); assay: ERK5 transactivation activators in reporter cells, primary screen, cell-based, HTS (AID 1508626;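 active means luciferase signal above three times the same-plate solvent-only control wells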;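 further: luciferase driven by Gal4-ERK5 fusion binding five Gal4 sites before minimal TATA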); details: HeLa Gal4-ERK5 transactivation, 18 h, at 5 µM, stronger effect = higher value
# Sequence of Mitogen-activated protein kinase 7 (Homo sapiens) (Q13164 whole entry, looked up, the tested form may be a part): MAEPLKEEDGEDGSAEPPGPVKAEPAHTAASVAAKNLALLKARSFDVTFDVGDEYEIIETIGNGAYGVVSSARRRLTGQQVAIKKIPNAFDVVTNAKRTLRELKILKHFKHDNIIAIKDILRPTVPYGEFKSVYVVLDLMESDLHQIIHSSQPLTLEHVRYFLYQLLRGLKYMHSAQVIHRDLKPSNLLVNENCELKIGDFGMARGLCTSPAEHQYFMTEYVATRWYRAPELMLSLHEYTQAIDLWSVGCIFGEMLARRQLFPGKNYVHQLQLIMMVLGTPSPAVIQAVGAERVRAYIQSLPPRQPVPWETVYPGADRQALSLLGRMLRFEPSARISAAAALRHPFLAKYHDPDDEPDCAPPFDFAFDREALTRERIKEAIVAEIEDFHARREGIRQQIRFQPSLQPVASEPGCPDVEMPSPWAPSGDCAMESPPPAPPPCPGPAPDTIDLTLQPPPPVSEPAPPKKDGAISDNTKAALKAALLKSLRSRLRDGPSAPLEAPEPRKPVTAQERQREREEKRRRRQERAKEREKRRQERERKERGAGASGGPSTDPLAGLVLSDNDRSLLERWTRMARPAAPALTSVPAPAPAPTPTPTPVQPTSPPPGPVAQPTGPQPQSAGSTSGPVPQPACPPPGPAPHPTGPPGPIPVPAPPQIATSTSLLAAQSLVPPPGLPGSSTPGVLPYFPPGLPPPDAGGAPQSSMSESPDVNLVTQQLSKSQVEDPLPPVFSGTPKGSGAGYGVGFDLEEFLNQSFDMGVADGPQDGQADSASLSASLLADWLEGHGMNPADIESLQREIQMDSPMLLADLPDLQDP
# [12] = growth inhibition of DIPG glioma cells, dose response, cell-based, SU-DIPG-XIII, MIPE4.0, CellTiter-Glo, qHTS (AID 1347061; cut-off not given, nearly all actives have AC50 up to about 37 µM;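 further: cells exposed to compound for 48 hours before readout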); details: SU-DIPG-XIII viability, CellTiter-Glo ATP luminescence
# [13] = growth inhibition of DIPG glioma cells, dose response, cell-based, JHH-DIPG-1, MIPE4.0, CellTiter-Glo, qHTS (AID 1347062; cut-off not given, nearly all actives have AC50 up to about 27 µM); details: JHH-DIPG-1 viability, CellTiter-Glo ATP luminescence
# [14] = survival rescue of mitochondrial mutant cells in low glucose, primary screen, MELAS cybrids, Rieske KO mouse fibroblasts, CellTiter-Glo (AID 1508586;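 active means mean z-score across replicates of 1.96 or higher in either the MELAS or the Rieske mutant cell line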;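 further: z relative to plate mean and SD of compound and empty wells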)
# [15] = molecular target: NAD(+) hydrolase SARM1 (Homo sapiens) (UniProt Q6SZW1); assay: SARM1 TIR NADase inhibitors, cell lysate, NAD-Glo luminescence (AID 1508614;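 active means compound whose remaining NAD level is above about 45 nM, limit read from the data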); details: SAM-TIR HEK293T lysate NADase, at 1 µM, stronger effect = higher value
# Sequence of NAD(+) hydrolase SARM1 (Homo sapiens) (Q6SZW1 whole entry, looked up): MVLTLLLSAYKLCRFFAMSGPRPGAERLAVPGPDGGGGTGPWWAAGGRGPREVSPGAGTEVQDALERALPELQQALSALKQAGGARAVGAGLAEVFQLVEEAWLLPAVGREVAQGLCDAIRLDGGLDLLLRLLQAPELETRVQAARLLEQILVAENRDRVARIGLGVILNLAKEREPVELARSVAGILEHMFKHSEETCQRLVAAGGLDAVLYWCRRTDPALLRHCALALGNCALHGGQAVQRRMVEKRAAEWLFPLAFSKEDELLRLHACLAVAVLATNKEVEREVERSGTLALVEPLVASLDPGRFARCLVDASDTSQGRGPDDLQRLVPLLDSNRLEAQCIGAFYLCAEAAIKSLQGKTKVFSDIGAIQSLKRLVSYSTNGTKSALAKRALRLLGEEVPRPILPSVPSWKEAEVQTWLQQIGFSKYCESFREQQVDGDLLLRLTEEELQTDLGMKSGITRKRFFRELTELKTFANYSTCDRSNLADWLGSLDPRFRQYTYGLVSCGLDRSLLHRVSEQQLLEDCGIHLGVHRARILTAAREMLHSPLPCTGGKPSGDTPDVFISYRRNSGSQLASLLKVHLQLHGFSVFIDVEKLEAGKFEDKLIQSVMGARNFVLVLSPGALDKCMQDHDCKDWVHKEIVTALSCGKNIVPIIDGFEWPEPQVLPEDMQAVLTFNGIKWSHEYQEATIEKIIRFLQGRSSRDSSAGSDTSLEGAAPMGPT
# [16] = viability rescue of complex I mutant cybrids, primary screen, cell-based, galactose medium, ATP luminescence (AID 1645843;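 active means z-score of at least 1.8 in each of two replicates, scored against plate mean and spread of sample wells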;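 further: positive z means more ATP and so rescue of galactose-driven cybrid death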); details: complex I mutant cybrid cells, 72 h, stronger effect = higher value
# [17] = growth inhibition of DIPG glioma cells, dose response, cell-based, SU-DIPG-IV, MIPE4.0, CellTiter-Glo, qHTS (AID 1347063; cut-off not given, nearly all actives have AC50 up to about 30 µM;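 further: compound exposure lasted 48 hours before the viability readout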); details: SU-DIPG-IV viability, CellTiter-Glo ATP luminescence
# [18] = JHH-DIPG-1 glioma cell viability, MIPE5.0 library, CellTiter-Glo luminescence, qHTS (AID 1347067; cut-off not given, nearly all actives have AC50 up to about 26 µM;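 further: cells exposed to compound for 48 hours before readout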); details: JHH-DIPG-1 glioma viability, CellTiter-Glo ATP luminescence
# [19] = sensitizers of A549 cells to miR-34 induction, primary screen, imaging, A549 dox-inducible miR-34, nuclei and caspase counts (AID 1347080;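 active means compounds whose cell count with miR-34 switched on is under 0.7 times the count with it off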); details: A549 miR-34 inducible, Hoechst nuclei count, 48 h
# [20] = measured here: epithelial PC-3E GFP cell survival
# [21] = measured here: mesenchymal TEM4-18 mCherry cell survival
structure (smiles),measurement,setting,value
NC1(C(=O)O)CCCC1,inhibition,[1],20.1%
same,score,[2],1.21
same,rescue above control,[3],-10.9
same,cytochrome c release ratio,[4],4.67
same,inhibition of aggregation,[5],81.6%
same,glutamate uptake change,[6],2.91%
same,aggregation suppression score,[7],1.57
same,parasite load remaining,[8],96.4% (inactive)
same,viability,[8],69.9%
same,inhibition,[9],-12.6% (inactive)
same,red/green cell ratio (normalised),[10],0.86 (inactive)
same,normalised cell number,[10]; [20],1.24
same,normalised cell number,[10]; [21],1.06
same,luciferase signal,[11],76 AU (inactive)
NC1=NCCN1CC(=O)O,inhibition,[1],26.8%
same,score,[2],1.43
same,rescue above control,[3],1.68
same,cytochrome c release ratio,[4],1.01
same,inhibition of aggregation,[5],80.3%
same,glutamate uptake change,[6],12.9%
same,aggregation suppression score,[7],0.99
same,parasite load remaining,[8],89.9% (inactive)
same,viability,[8],69.9%
same,inhibition,[9],-2.27% (inactive)
same,red/green cell ratio (normalised),[10],0.92 (inactive)
same,normalised cell number,[10]; [20],1.1
same,normalised cell number,[10]; [21],1.01
same,luciferase signal,[11],48 AU (inactive)
COc1c(O)cc2oc3cc(O)c(CC=C(C)C)c(O)c3c(=O)c2c1CC=C(C)C,inhibition,[9],11.6% (inactive)
same,red/green cell ratio (normalised),[10],0.81 (inactive)
same,normalised cell number,[10]; [20],1.13
same,normalised cell number,[10]; [21],0.91
same,luciferase signal,[11],40 AU (inactive)
C=CC1=C(C)/C(=C/c2[nH]c(Cc3[nH]c(/C=C4\NC(=O)C(C)=C4C=C)c(C)c3CCC(=O)O)c(CCC(=O)O)c2C)NC1=O,inhibition,[9],2.22% (inactive)
same,red/green cell ratio (normalised),[10],0.85 (inactive)
same,normalised cell number,[10]; [20],1.14
same,normalised cell number,[10]; [21],0.97
same,luciferase signal,[11],60 AU (inactive)
COc1cc(C)c2c(=O)cc(-c3ccccc3)oc2c1,inhibition,[1],15.2%
same,score,[2],-1.86
same,rescue above control,[3],16.3
same,cytochrome c release ratio,[4],1.19
same,inhibition of aggregation,[5],86.2%
same,glutamate uptake change,[6],-16.6%
same,aggregation suppression score,[7],-0.775
same,inhibition,[9],5.95% (inactive)
same,red/green cell ratio (normalised),[10],0.85 (inactive)
same,normalised cell number,[10]; [20],1.28
same,normalised cell number,[10]; [21],1.09
CCN1CCCC1CNC(=O)c1cc(S(N)(=O)=O)ccc1OC (configuration not stated),inhibition,[1],17.6%
same,score,[2],1.43
same,rescue above control,[3],3.11
same,cytochrome c release ratio,[4],0.88
same,inhibition of aggregation,[5],59.1%
same,glutamate uptake change,[6],-6.59%
same,aggregation suppression score,[7],1.43
same,parasite load remaining,[8],39.8% (inactive) and 78.3% (inactive)
same,viability,[8],52.6% and 93.4%
same,inhibition,[9],-9.64% (inactive)
same,outcome,[12],inactive
same,outcome,[13],inactive
same,z-score,"[14]; MELAS cybrid survival, CellTiter-Glo 48 h, stronger effect = higher value",-0.0383 (inactive) and -0.359 (inactive)
same,z-score,"[14]; Rieske KO mouse fibroblast survival, CellTiter-Glo 72 h",0.0677 and 0.0684
same,remaining NAD,[15],10 nM (inactive)
same,luciferase signal,[11],56 AU (inactive)
same,z-score,[16],0.32 (inactive) and 0.4 (inactive) and 0.185 (inactive)
O=c1[nH]c2cc(Cl)c(Cl)cc2[nH]c1=O,inhibition,[9],1.1% (inactive)
same,red/green cell ratio (normalised),[10],1.09 (inactive)
same,normalised cell number,[10]; [20],0.94
same,normalised cell number,[10]; [21],1.02
same,luciferase signal,[11],40 AU (inactive)
O=C(O)CCCN1C(=O)c2cccc3cccc(c23)C1=O,inhibition,[9],-3.59% (inactive)
same,red/green cell ratio (normalised),[10],0.82 (inactive)
same,normalised cell number,[10]; [20],1.29
same,normalised cell number,[10]; [21],1.06
same,luciferase signal,[11],48 AU (inactive)
COc1cccc(O)c1O,inhibition,[9],-0.395% (inactive)
same,red/green cell ratio (normalised),[10],0.97 (inactive)
same,normalised cell number,[10]; [20],0.99
same,normalised cell number,[10]; [21],0.96
same,luciferase signal,[11],52 AU (inactive)
O=C(/C=C/c1ccccc1)c1ccc(O[C@@H]2O[C@H](CO)[C@@H](O)[C@H](O)[C@H]2O)cc1O,parasite load remaining,[8],121% (inactive)
same,viability,[8],96.4%
same,inhibition,[9],4.22% (inactive)
same,red/green cell ratio (normalised),[10],1 (inactive)
same,normalised cell number,[10]; [20],0.9
same,normalised cell number,[10]; [21],0.9
same,luciferase signal,[11],76 AU (inactive)
NCCC(=O)N[C@@H](Cc1cnc[nH]1)C(=O)O,inhibition,[9],-1.18% (inactive)
same,red/green cell ratio (normalised),[10],1.1 (inactive)
same,normalised cell number,[10]; [20],0.93
same,normalised cell number,[10]; [21],1.03
same,luciferase signal,[11],100 AU (inactive)
O=C(O)c1nc2cc(Cl)c(Cl)cc2[nH]c1=O,inhibition,[9],-11.6% (inactive)
same,red/green cell ratio (normalised),[10],0.95 (inactive)
same,normalised cell number,[10]; [20],1.19
same,normalised cell number,[10]; [21],1.12
same,luciferase signal,[11],36 AU (inactive)
CCOC(=O)[C@H](CCc1ccccc1)N[C@H](C)C(=O)N1C2CCCCC2C[C@H]1C(=O)O (some centres not stated),parasite load remaining,[8],125% (inactive)
same,viability,[8],94.3%
same,inhibition,[9],7.88% (inactive)
same,red/green cell ratio (normalised),[10],0.91 (inactive)
same,normalised cell number,[10]; [20],1.03
same,normalised cell number,[10]; [21],0.93
N#Cc1ccc2c(c1)N(CCCN1CCC(O)CC1)c1ccccc1S2,inhibition,[1],-41.8%
same,score,[2],1.21
same,rescue above control,[3],2.76
same,cytochrome c release ratio,[4],0.74
same,inhibition of aggregation,[5],41.2%
same,glutamate uptake change,[6],8.34%
same,aggregation suppression score,[7],1.12
same,parasite load remaining,[8],134% (inactive)
same,viability,[8],87.2%
same,inhibition,[9],-2.33% (inactive)
same,red/green cell ratio (normalised),[10],1.05 (inactive)
same,normalised cell number,[10]; [20],0.87
same,normalised cell number,[10]; [21],0.92
same,luciferase signal,[11],96 AU (inactive)
COc1c2ccoc2nc2c(OC)c(OCC(O)C(C)(C)O)ccc12 (configuration not stated),inhibition,[9],-4.68% (inactive)
same,red/green cell ratio (normalised),[10],0.91 (inactive)
same,normalised cell number,[10]; [20],1
same,normalised cell number,[10]; [21],0.92
same,luciferase signal,[11],28 AU (inactive)
O=C(O)c1cc2ccccc2[nH]1,parasite load remaining,[8],53.6% (inactive)
same,viability,[8],75.3%
same,inhibition,[9],0.53% (inactive)
same,red/green cell ratio (normalised),[10],1.04 (inactive)
same,normalised cell number,[10]; [20],0.91
same,normalised cell number,[10]; [21],0.95
same,luciferase signal,[11],36 AU (inactive)
COC1=CC(=O)C(C(=O)c2ccccc2)=CC1=O,inhibition,[9],-0.278% (inactive)
same,red/green cell ratio (normalised),[10],1.01 (inactive)
same,normalised cell number,[10]; [20],1.01
same,normalised cell number,[10]; [21],1.03
same,luciferase signal,[11],72 AU (inactive)
CCOC(=O)C1=C(O)C(=O)N(Cc2ccccc2)C1,inhibition,[9],-9.58% (inactive)
same,outcome,[13],inactive
same,outcome,[17],inactive
same,outcome,[18],inactive
same,fold change,"[19]; stronger effect = lower value, cell number ratio, induced over uninduced",0.926 (inactive) and 0.964 (inactive)
same,fold change,[19]; measured here: relative caspase fold change +Dox/-Dox,1.46 and 1.07
same,cell count,"[19]; measured here: total cells with miR-34 induction, stronger effect = lower value",9870 and 8960
same,cell count,[19]; measured here: total cells without miR-34 induction,10700 and 9300
same,z-score,[16],0.685 (inactive) and -0.055 (inactive)
NC(Cn1ccc(=O)c(O)c1)C(=O)O (configuration not stated),inhibition,[1],-4.48%
same,score,[2],0.73
same,rescue above control,[3],-6.31
same,cytochrome c release ratio,[4],0.84
same,inhibition of aggregation,[5],7.48%
same,glutamate uptake change,[6],15.6%
same,aggregation suppression score,[7],0.845
same,parasite load remaining,[8],81.8% (inactive) and 76.8% (inactive)
same,viability,[8],72.6%
same,inhibition,[9],17.3% (inactive)
same,red/green cell ratio (normalised),[10],1.1 (inactive)
same,normalised cell number,[10]; [20],0.94
same,normalised cell number,[10]; [21],1.04
